# HT1080 IDH1KD tx: toxicity to HT-1080 IDH1 knockdown cells (counter line); HT-1080 IDH1 knockdown viability, ATP luminescence, 48 h; Potency, µM (top dose mostly 46.1 µM), actives largely listed as cytotoxic; 2% of 360,000 active
#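 Knockdown cells (IDH1KD HT-1080) received compounds 2 h after plating at 750 cells/well and were kept 48 h at 37 °C in 5% FBS RPMI. A CellTiter-Glo luminescence read gave % activity for curve fitting.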
# DT40 TDP1 no CPT: qHTS for Inhibitors of human tyrosyl-DNA phosphodiesterase 1 (TDP1): qHTS in cells in absence of CPT | DT40 Tdp1-/- hTDP1 cells, no CPT, ATP luminescence, 48 h | Potency, µM (top dose mostly 46.2 µM), actives largely listed as inhibitors | 15% of 420,000 active; further: nearly all actives have a fitted effect of over 55% in size
#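 Cells were dispensed at 400 per well, compounds added by pin tool, plates incubated ≥48 hr at 37 °C, then CellTiter-Glo added for 30 min at room temperature before luminescence reading. Line: DT40 Tdp1-/- complemented with hTDP1; camptothecin omitted.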
# HT1080-NT tox: kills 2HG-producing HT-1080-NT fibrosarcoma cells | Potency, µM (series often up to 46.1 µM), hits mostly cytotoxic | 1.6% of 360,000 active | HT-1080-NT fibrosarcoma viability, CellTiter-Glo ATP luminescence, 48 h | AID 686970;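 further: NT is the 2HG producing partner of a matched IDH1 knockdown line; nearly all actives have a fitted effect of over 55% in size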
#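 Viability by CellTiter-Glo luminescence after 48 h compound exposure at 37C of HT-1080-NT cells (750/well, RPMI, 5% FBS). % activity scaled between DMSO wells and medium-only wells, then curve-fitted and categorized by curve class.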
# DT40 TDP1 CPT: growth inhibition of DT40 Tdp1-/-;hTDP1 cells with camptothecin (screen for TDP1 inhibitors) | 12% of 420,000 active | chicken DT40 Tdp1-/-;hTDP1 cells + 20 nM CPT, ATP luminescence, 48 h | Potency, µM (doses to about 46.2 µM), actives largely listed as inhibitors | AID 686979; further: nearly all actives have a fitted effect of over 55% in size
#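 Cell growth measured by CellTiter-Glo luminescence after a minimum 48 h, 37 C compound exposure with 20 nM CPT in Tdp1-knockout DT40 cells stably expressing hTDP1, seeded 400/well; qHTS titration format.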
# 12-LOX inh: blocks human arachidonate 12S-lipoxygenase; P18054; purified 12hLO, xylenol orange hydroperoxide absorbance; Potency, µM (doses to about 108 µM), actives largely listed as inhibitors; 1.1% of 580,000 active
# Target sequence (P18054 whole entry, looked up): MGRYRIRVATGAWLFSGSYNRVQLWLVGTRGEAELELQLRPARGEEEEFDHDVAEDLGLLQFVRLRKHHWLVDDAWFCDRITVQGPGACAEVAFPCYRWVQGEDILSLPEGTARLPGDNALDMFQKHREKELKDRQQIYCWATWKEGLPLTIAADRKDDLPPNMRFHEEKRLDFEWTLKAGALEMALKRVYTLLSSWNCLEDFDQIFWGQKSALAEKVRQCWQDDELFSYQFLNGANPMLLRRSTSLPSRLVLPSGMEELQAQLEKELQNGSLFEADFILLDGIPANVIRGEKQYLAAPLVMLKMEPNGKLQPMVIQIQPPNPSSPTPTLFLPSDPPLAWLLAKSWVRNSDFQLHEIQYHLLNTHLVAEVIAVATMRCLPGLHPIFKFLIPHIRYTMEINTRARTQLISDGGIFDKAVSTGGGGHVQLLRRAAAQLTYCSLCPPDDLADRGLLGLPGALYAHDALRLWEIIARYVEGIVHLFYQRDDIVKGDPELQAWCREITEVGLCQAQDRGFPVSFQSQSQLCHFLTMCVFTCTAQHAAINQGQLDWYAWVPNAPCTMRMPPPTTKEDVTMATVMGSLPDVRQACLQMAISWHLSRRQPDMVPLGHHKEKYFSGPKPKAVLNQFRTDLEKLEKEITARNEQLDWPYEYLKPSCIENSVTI
#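 Purified human 12hLO at 150 nM in 25 mM Hepes, 0.01% Triton X-100, pH 7.0, preincubated 15 min at room temperature with compound. Reaction started with 40 uM arachidonic acid, 30 min at room temperature. Hydroperoxide measured by Fe-xylenol orange, 573/405 nm absorbance ratio.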
# IL-1B inflam inh: inhibitors of inflammasome signaling (IL-1 beta secretion). THP-1 LPS/ATP IL-1B secretion, AlphaLISA, 16 h; stronger effect = lower value. activity change, % at 57.5 µM. 4.7% of 360,000 active; in the data active means activity change below about -50%; inconclusive means mostly about -30% to -49%
#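 Secreted IL-1B measured by AlphaLISA bead assay after 16 h compound exposure of THP-1 cells; compounds (final up to 57.5 uM) added 1 h before LPS (250 ng/mL) and ATP (1.25 mM) stimulation; lower signal means less secretion.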
# A number is an active result; 0 = inactive; ? = inconclusive; - = not tested or not shown; ! = not active in a repeat; [ ] = dose if it differs, or a comment. Only a selection was taken, and hits are over-represented in it overall. Unless noted, the call rests on the fitted dose curve; in most records, active means well fitted curve in the direction sought with a large enough effect; inconclusive means small, poorly fitted or top-dose-only effect, or another doubt; inactive means no such curve, though single readings can be large; an effect the other way counts as inactive or inconclusive.
SMILES,HT1080 IDH1KD tx,DT40 TDP1 no CPT,HT1080-NT tox,DT40 TDP1 CPT,12-LOX inh,IL-1B inflam inh
CC(/C=C/c1ccc2c(c1)OCO2)=N/NC(=O)c1ccncc1,0,0,0,0,0,0
COc1cc(CNCc2cc(OC)ccc2OC)cc(OC)c1,0,0,0,?,?,-57
CC(=O)Nc1ccc(NC(=O)C2(C)CC2(Cl)Cl)cc1 (configuration not stated),0,18µM,0,?,0,0
CCCCc1c(C)nc2c(-c3ccc(Cl)cc3)c(C)[nH]n2c1=O,-,1.6µM,-,4.6µM,0,-
COc1ccc(OC)c(CCNC(=O)c2ccc3c(c2)N(Cc2ccc(C)cc2)CCS3)c1,-,23.1µM,-,?,?,-
Cc1ccccc1N/N=C/c1sc(=O)n(Cc2cccc(C(=O)O)c2)c1Cl,?,21µM,?,?,?,0
Cc1ccc(-c2noc(CN3CCN(C(c4ccccc4)c4ccccc4)CC3)n2)cc1,0,?,0,?,0,0
CN(CCO)C(=O)c1cn(C2CCCN(Cc3cccc4ccccc34)C2)nn1 (configuration not stated),-,0,-,0,0,-
Cc1c(C(=O)OCC(=O)c2c(N)n(CC(C)C)c(=O)n(C)c2=O)oc2ccccc12,0,23µM,0,?,0,0
O=C(Nc1ccc(F)cc1)c1n[nH]c(=O)c2ccccc12,-,-,-,-,0,-
CCCc1cc(NCCCCO)n2c(nc3ccccc32)c1C#N,0,?,0,?,0,0
CCN1C(=O)[C@H]2[C@@H](c3ccc(-c4ccccc4)cc3)N[C@@](Cc3ccccc3)(C(=O)OC)[C@H]2C1=O,0,18.4µM,0,?,0,-53.3
Cc1ccc(-c2nn(-c3ccccc3)c3[nH]c(=O)c(CNCc4ccccc4)cc23)cc1,?,?,?,?,0,-58
Cc1cc(C)c2[nH]c(=O)c(CN(Cc3nnnn3C3CCCC3)C3CCCCC3)cc2c1,0,0,0,0,-,0
COc1ccc(CCNC(=O)c2ccc(Cl)c(S(=O)(=O)N(C)c3ccccc3)c2)cc1,0,16.4µM,0,20.6µM,0,?
CN1Cc2c(N3CCOCC3)nc3sc(C(=O)c4ccccc4)c(N)c3c2CC1(C)C,0,?,0,16µM,0,0
Cc1c(OC(C)C(=O)NCc2ccccn2)ccc2c3c(c(=O)oc12)CCCC3 (configuration not stated),0,?,0,13µM,0,0
CCOc1ccc(S(=O)(=O)NCc2cccnc2)cc1NC(=O)c1ccccc1,0,0,?,0,0,0
O=C(CCCC(=O)c1ccccc1)Nc1ccc(F)cc1,0,0,0,0,0,0
COCCn1c(C)cc(C(=O)COC(=O)c2n[nH]c3ccccc23)c1C,0,23µM,0,0,0,0
Cc1cc(Cl)c2oc(C(=O)N3CCN(c4ccncc4)CC3)c(C)c2c1,11.6µM,13µM,11.6µM,20.6µM,0,-88.2
CCC1CN(C(=O)Nc2cccc(C)c2)c2cc(C)ccc2O1 (configuration not stated),0,20.6µM,0,?,?,0
N#Cc1ccc(C(=O)NC2CCCC(C(F)(F)F)C2)cc1 (configuration not stated),-,-,-,-,0,-
CCOC(=O)c1cc(-c2csc(COc3ccccc3Cl)n2)on1,0,16µM,0,21µM,0,0
CC1CCCN(CC(=O)Nc2cc(S(=O)(=O)N3CCOCC3)ccc2N2CCCC2)C1 (configuration not stated),0,?,0,0,0,0
SMILES,HT1080 IDH1KD tx,DT40 TDP1 no CPT,HT1080-NT tox,DT40 TDP1 CPT,12-LOX inh,IL-1B inflam inh
COc1ccccc1NC(=O)CSc1oc(-c2cccs2)nc1S(=O)(=O)c1ccc(C)cc1,-,?,-,?,0,-
CC(=O)c1cccc(OCCCOc2cccc3cccnc23)c1,0,16µM,0,?,0,0
CCOC(=O)c1c(NC(=O)COc2ccc3ccc(=O)oc3c2)sc(C(=O)N(C)C)c1C,0,0,0,?,0,0
CCN1C(=O)c2ccccc2Sc2ccc(NC(=O)c3ccc(Cl)cc3)cc21,-,0,-,0,0,-
CCOC(=O)c1cc2c(ccn2-c2ccc(F)cc2)n1CC(=O)N1CCN(C(=O)c2ccco2)CC1,0,12µM,0,?,0,0
COc1ccc(CCCc2nnc(SCC(=O)Nc3cc(F)ccc3C)o2)cc1,-,12µM,-,?,0,-
CSc1ccccc1OCc1cc(C(=O)N2CCCC(C)C2)no1 (configuration not stated),0,?,0,0,0,0
Cc1cc(C(=O)Nc2ccc(Cl)cc2)c2c(C)nn(-c3ccccc3)c2n1,-,?,-,9.2µM,0,-
COc1cccc(/C=N/NC(=O)c2c(C)nc3ccc(Cl)cn23)c1OC,0,?,0,16.4µM,?,0
CC(C)c1cnc2c(c1SC1CCCC1)c(=O)n(C)c(=O)n2C,-,-,-,-,0,-
CCOc1ccc(N(C)S(=O)(=O)c2ccc3[nH]cc(C(=O)NCCCOC)c(=O)c3c2)cc1,0,21µM,0,23µM,0,0
C=CCOc1c(Cl)cc(CNCCCN2CCOCC2)cc1OC,0,0,?,23µM,?,0
CCCn1c(NC(=O)c2oc3ccccc3c2CSC)nc2ccccc21,-,-,-,-,0,-
O=C(c1ccccc1)n1c2ccccc2c(=O)n1-c1ccccc1CCl,0,?,0,?,-,0
COc1ccc(CN(C)C(=O)/C=C/c2ccc(S(=O)(=O)N3CCCCCC3)cc2)cc1,0,23.1µM,0,?,0,?
CCC(=O)N1c2ccc(S(=O)(=O)CCC(=O)Nc3ccc(Br)c(C)c3)cc2CC1C (configuration not stated),-,21µM,-,18µM,?,-
Cc1[nH]c2ccccc2c1CC#N,0,0,0,?,0,0
Cc1[nH]c(=O)[nH]c(=O)c1/C=N/NC(=O)CCNC(=O)OC(C)(C)C,0,0,0,0,0,-60
CCn1c(C(=O)N2CCCC(C(=O)N3CCN(c4cc(C)ccc4C)CC3)C2)cc2sccc21 (configuration not stated),-,13µM,-,?,0,-
Cc1ccccc1-c1noc(CSc2nnc(Cc3ccccc3)n2-c2ccc(F)cc2)n1,-,9.2µM,-,?,0,-
CN(C1=C(NC(=O)c2ccc(Cl)cc2)C(=O)c2ccccc2C1=O)c1ccccc1,0,10µM,0,5.8µM,0,-74

# Bioassay records (PubChem BioAssay)
